From PubChem BioAssay
A number with no mark means an inactive call. Active and inactive are the calls of the source.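 How the source made its calls, unless noted: active means mean inhibition over 43.08%, the solvent-only control mean plus 3 SD; inactive means the rest.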

Experiments:
[1] = biological target: Nuclear receptor coactivator 3 (Homo sapiens) (UniProt Q9Y6Q9); assay: NCOA3 GAL4-fusion reporter inhibition – cell-based, luminescence, quadruplicate, confirmation (AID 588792); conditions: HEK293 GAL4-SRC3 luciferase reporter, at 3.6 µM, stronger effect = higher value;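 further: 0% = DMSO treated cells and 100% = gossypol at 36 µM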
[2] = tested on: transactivating tegument protein VP16 (Human herpesvirus 1), Gal4-VP16 luciferase reporter; assay: repression of VP16-driven luciferase reporter – cell-based, luminescence, high throughput, counter-screen for SRC3 inhibitor project (AID 588794; in the data active means inhibition above about 30%); conditions: mammalian cells, at 3.6 µM, stronger effect = higher value
[3] = biological target: Nuclear receptor coactivator 1 (Homo sapiens) (UniProt Q15788); assay: NCOA1 GAL4-fusion reporter inhibition – cell-based, luminescence, quadruplicate, confirmation (AID 588820;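 active means mean inhibition above 46.68%, the untreated control wells mean plus 3 SD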;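 further: 0% = DMSO wells and 100% = gossypol 36 µM treated wells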); conditions: HEK293 GAL4-SRC1 luciferase reporter, at 3.6 µM, stronger effect = higher value
[4] = repression of VP16-driven luciferase reporter – cell-based, luminescence, high throughput, counter-screen for SRC1 inhibitor project (AID 588824; in the data active means inhibition above about 25%); conditions: cell-based VP16 transactivation luciferase luminescence; at 3.6 µM; stronger effect = higher value
[5] = StAR promoter reporter inhibitors, counter-screen for LRH-1 inverse agonist project, cell-based, luminescence, high throughput (AID 651611; in the data active means inhibition above about 28%); conditions: StAR promoter luciferase reporter counterscreen, at 3.6 µM, stronger effect = higher value
[6] = biological target: Nuclear receptor subfamily 5 group A member 2 (Homo sapiens) (UniProt O00482); assay: NR5A2 activity suppression in reporter cells – cell-based, luminescence, confirmation (AID 651613; in the data active means inhibition above about 42%;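 further: HEK293T cells co-transfected with LRH-1 and StAR promoter luciferase reporter; 0% = vehicle wells and 100% = parental cells lacking receptor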); conditions: cell-based LRH-1 luciferase reporter, inverse agonism; at 3.6 µM; stronger effect = higher value
[7] = biological target: Steroidogenic factor 1 (Homo sapiens) (UniProt Q13285); assay: inverse agonism at SF1 nuclear receptor – cell-based, luminescence, high throughput, counter-screen for LRH-1 inverse agonist project (AID 651614; in the data active means inhibition above about 44%;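 further: cells cotransfected with StAR promoter reporter and SF1 expression vector; 0% = vehicle on cells with receptor and 100% = vehicle on cells lacking receptor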); conditions: cell-based SF1 luciferase reporter, at 3.6 µM, stronger effect = higher value
[8] = compounds suppressing VP16-driven luciferase signal – cell-based, luminescence, high throughput, counter-screen for LRH-1 inverse agonist project (AID 651615; in the data active means inhibition above about 33%); conditions: Gal4-VP16 luciferase reporter cells, at 3.6 µM, stronger effect = higher value

Nuclear receptor coactivator 1 (Homo sapiens), sequence (Q15788 whole entry, looked up, the tested form may be a part): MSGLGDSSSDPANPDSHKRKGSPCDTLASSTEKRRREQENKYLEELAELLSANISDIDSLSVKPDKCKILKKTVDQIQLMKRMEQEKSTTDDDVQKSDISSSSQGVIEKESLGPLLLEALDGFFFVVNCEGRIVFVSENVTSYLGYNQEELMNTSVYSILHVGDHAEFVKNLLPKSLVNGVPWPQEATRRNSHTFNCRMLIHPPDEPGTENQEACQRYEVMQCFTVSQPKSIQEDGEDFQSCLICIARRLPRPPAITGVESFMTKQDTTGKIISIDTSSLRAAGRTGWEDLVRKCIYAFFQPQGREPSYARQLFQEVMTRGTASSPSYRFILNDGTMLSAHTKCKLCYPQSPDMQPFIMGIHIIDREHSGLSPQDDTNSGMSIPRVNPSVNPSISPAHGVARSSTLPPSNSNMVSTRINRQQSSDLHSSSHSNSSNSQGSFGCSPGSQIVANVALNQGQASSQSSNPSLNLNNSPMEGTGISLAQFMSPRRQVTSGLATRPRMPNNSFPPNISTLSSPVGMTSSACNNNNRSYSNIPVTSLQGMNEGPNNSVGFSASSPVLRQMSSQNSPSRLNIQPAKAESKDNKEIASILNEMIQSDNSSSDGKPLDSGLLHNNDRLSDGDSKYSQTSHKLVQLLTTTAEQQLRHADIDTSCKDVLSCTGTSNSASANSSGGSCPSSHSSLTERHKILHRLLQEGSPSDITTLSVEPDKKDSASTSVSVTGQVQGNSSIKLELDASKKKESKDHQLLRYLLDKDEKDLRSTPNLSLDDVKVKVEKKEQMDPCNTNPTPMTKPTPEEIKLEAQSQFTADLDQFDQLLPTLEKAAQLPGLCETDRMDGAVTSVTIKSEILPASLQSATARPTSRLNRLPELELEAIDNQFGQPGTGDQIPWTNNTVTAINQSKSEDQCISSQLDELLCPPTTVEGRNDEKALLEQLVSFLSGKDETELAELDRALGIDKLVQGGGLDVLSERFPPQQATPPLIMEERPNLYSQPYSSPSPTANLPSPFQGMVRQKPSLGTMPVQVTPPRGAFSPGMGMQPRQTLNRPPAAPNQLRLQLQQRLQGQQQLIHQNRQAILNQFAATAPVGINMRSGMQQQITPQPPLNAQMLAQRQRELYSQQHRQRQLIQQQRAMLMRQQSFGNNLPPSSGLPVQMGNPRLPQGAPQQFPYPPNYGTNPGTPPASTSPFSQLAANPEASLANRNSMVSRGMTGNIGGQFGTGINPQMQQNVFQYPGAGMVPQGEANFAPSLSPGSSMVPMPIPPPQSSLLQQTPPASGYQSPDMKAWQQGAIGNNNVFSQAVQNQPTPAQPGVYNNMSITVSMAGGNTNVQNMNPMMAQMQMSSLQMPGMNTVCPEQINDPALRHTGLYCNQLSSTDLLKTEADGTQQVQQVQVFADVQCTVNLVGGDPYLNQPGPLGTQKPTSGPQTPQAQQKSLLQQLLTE
Nuclear receptor subfamily 5 group A member 2 (Homo sapiens), sequence (O00482 whole entry, looked up): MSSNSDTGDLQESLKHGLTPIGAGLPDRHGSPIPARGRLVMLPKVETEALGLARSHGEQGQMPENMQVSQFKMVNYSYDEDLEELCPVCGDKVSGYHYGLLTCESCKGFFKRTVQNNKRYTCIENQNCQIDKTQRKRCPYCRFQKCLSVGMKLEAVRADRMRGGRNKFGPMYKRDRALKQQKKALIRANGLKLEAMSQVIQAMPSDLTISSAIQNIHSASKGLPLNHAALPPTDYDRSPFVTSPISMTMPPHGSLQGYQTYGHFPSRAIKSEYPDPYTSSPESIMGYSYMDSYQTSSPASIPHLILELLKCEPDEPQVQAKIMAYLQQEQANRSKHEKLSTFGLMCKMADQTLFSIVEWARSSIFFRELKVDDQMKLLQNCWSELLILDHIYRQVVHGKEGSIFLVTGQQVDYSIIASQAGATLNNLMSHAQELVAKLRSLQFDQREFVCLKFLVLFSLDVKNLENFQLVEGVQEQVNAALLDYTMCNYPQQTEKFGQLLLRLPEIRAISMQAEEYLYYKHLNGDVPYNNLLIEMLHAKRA
Steroidogenic factor 1 (Homo sapiens), sequence (Q13285 whole entry, looked up, the tested form may be a part): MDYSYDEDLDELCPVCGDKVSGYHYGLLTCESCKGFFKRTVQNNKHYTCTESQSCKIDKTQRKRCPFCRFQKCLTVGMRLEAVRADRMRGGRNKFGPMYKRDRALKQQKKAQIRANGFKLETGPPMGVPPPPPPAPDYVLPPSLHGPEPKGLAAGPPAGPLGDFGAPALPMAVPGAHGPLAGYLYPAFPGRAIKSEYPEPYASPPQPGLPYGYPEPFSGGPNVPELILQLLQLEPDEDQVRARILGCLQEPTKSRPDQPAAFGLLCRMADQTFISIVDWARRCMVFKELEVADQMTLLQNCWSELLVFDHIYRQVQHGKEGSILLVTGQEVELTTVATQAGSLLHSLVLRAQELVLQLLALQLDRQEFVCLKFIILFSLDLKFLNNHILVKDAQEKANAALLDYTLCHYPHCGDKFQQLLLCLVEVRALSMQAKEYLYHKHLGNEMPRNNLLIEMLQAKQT
Nuclear receptor coactivator 3 (Homo sapiens), sequence (Q9Y6Q9 whole entry, looked up, the tested form may be a part): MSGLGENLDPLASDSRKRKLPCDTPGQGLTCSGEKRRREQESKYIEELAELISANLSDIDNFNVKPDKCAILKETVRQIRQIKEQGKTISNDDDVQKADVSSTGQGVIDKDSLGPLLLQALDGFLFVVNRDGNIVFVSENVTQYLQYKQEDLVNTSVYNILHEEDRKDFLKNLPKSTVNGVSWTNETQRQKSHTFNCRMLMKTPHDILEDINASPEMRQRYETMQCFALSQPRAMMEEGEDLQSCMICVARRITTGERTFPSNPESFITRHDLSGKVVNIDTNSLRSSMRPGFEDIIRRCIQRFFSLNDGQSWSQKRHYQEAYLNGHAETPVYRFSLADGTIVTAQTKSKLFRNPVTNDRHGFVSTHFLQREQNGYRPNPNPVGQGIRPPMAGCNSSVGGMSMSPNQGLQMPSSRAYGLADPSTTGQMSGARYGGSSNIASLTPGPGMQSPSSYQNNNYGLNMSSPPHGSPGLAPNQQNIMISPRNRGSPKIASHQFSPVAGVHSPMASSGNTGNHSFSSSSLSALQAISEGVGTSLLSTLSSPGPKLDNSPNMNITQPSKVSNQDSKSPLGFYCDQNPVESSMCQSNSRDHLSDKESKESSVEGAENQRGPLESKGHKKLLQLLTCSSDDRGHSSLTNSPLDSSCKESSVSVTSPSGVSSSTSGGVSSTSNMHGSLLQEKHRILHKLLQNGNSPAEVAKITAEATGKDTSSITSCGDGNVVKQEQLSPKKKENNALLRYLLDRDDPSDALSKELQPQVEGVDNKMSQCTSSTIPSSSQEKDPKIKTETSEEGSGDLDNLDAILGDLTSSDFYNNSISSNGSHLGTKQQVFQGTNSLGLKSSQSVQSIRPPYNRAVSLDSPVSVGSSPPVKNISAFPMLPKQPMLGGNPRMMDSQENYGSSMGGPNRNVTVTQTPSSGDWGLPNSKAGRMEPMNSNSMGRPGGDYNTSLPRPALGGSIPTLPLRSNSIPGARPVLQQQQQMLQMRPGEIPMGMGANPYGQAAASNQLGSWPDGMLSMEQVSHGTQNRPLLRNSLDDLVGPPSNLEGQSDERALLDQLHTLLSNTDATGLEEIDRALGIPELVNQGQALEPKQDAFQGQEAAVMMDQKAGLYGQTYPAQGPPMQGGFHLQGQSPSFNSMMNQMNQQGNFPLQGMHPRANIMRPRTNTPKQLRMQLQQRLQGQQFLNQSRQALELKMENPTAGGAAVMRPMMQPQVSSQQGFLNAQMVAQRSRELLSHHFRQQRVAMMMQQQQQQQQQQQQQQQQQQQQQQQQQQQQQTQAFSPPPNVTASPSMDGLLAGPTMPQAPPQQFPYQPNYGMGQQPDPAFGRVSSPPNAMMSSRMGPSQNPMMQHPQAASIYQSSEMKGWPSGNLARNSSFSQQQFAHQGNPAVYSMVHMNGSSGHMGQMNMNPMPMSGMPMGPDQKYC

Compound | inhibition [1] | inhibition [2] | inhibition [3] | inhibition [4] | inhibition [5] | inhibition [6] | inhibition [7] | inhibition [8]
CC(=O)NC(c1ccc(Cl)cc1)c1ccc2cccnc2c1O (stereo not drawn) | 83% (active) | 79.9% (active) | 80% (active) | 78.4% (active) | 89.2% (active) | 104% (active) | 91.2% (active) | 87% (active)
COc1ccc(-c2c[n+]3c(n2-c2ccc(C)cc2)CCCCC3)cc1 | 36.5% | 60.1% (active) | 32.6% | 60.2% (active) | 53% (active) | 105% (active) | 82% (active) | 73.7% (active)
CC(=NNC(=S)N1CC2CCC(CC2)C1)c1ccccn1 | 35.5% | 54.8% (active) | 1.55% | 49.8% (active) | 59.4% (active) | 98.3% (active) | 77.3% (active) | 64.6% (active)
Cc1cccc2cc(-c3ccccc3)c(-c3ccccc3)c[n+]12 | 4.1% | 37% (active) | 5.14% | 40.4% (active) | 18.2% | 106% (active) | 63.2% (active) | 81.7% (active)
CC(C)CCCCCCCCCCCCC(=O)NCC(=O)NC1C(O)C(O)C(Nc2ncnc3nc[nH]c23)OC1C(O)CO (stereo not drawn) | 96.9% (active) | 95.9% (active) | 94.2% (active) | 95.4% (active) | 96.7% (active) | 110% (active) | 98.1% (active) | 98.2% (active)
CCCCCCCCCn1c2c(c(=N)c3c1CCC3)CCCC2 | 87.2% (active) | 90.4% (active) | 65.6% (active) | 85.3% (active) | 83.7% (active) | 111% (active) | 95.6% (active) | 94.6% (active)
Nc1nc(N)c2c(ccc3c2ccn3Cc2cccc([N+](=O)[O-])c2)n1 | 76.1% (active) | 42.6% (active) | 71.1% (active) | 40.8% (active) | 72.6% (active) | 65.6% (active) | 67.4% (active) | 43.3% (active)
Cc1nn(Cc2ccc(C(=O)Nc3nccs3)cc2)c(C)c1Cl | 21.7% | 45.6% (active) | 17.9% | 43.8% (active) | 46.8% (active) | 62.3% (active) | 67% (active) | 64.6% (active)
CN(C)c1cc[n+](CC(=O)c2ccc(-c3ccccc3)cc2)cc1 | 35.6% | 57.6% (active) | 35% | 66.5% (active) | 43.8% (active) | 82.3% (active) | 71.8% (active) | 67.9% (active)
CC(=O)Nc1ccc(SCC(=O)c2cc(C)n(Cc3cccs3)c2C)cc1 | 52.1% (active) | 40.1% (active) | -1.59% | 5.47% | -55.3% | -90.8% | -25.9% | -31.9%
NC(=S)NN=Cc1cc(-c2cccc(N)c2)ccn1 | 77.3% (active) | 53% (active) | 64.1% (active) | 52.2% (active) | 75.3% (active) | 93.6% (active) | 88% (active) | 72.4% (active)
CCC1(OC(=O)CN(C)C)C(=O)OCc2c1cc1n(c2=O)Cc2cc3c(N)cccc3nc2-1 (stereo not drawn) | 89.8% (active) | 65.3% (active) | 62.3% (active) | 54.6% (active) | 83.5% (active) | 103% (active) | 90.5% (active) | 68.1% (active)
CCCCC(=O)NC(c1ccc(Cl)cc1Cl)c1ccc2cccnc2c1O (stereo not drawn) | 39.4% | 24.5% | 27.4% | 27.2% (active) | 64% (active) | 82% (active) | 60.9% (active) | 71.7% (active)
Brc1ccc2c(c1)CN1CCCC1=N2 | 15.1% | 31.6% (active) | 9.34% | 28% (active) | 30.9% (active) | 42.2% (active) | 30.6% | 42.4% (active)
Cc1ccc(-n2c(-c3ccccc3)c[n+]3c2CCc2ccccc2-3)c(C)c1 | 61.7% (active) | 68.1% (active) | 42.5% | 69.4% (active) | 57.4% (active) | 107% (active) | 87.7% (active) | 91.7% (active)
C=C1C(=O)C23C(O)C1CCC2C12CCCC(C)(COC(C)=O)C1C(O)C3(O)OC2 (stereo not drawn) | 66.6% (active) | 58.3% (active) | 20.7% | 57.9% (active) | 71.9% (active) | 63.7% (active) | 74.4% (active) | 82.5% (active)
